Our source for the Percent Effect values is ChEMBL document CHEMBL3988442, “University of Dundee, Small-Polar-MMV Screening Library” (2021).

Parameters in all cases: scale not given: direction of the effect not stated beside the values
The target of assay [1] is Protein translocase subunit SecA (Escherichia coli (strain K12)) (UniProt P10408). Briefly: Assay to Identify E. coli SecA ATPase Inhibitors. It is filed as functional. The settings on record: 30 µM.
Assay [2] addresses T1, Ubiquitin-activating enzyme e1, putative (Leishmania donovani (strain BPK282A1)) (UniProt E9BSI1).
T1 sequence (whole entry): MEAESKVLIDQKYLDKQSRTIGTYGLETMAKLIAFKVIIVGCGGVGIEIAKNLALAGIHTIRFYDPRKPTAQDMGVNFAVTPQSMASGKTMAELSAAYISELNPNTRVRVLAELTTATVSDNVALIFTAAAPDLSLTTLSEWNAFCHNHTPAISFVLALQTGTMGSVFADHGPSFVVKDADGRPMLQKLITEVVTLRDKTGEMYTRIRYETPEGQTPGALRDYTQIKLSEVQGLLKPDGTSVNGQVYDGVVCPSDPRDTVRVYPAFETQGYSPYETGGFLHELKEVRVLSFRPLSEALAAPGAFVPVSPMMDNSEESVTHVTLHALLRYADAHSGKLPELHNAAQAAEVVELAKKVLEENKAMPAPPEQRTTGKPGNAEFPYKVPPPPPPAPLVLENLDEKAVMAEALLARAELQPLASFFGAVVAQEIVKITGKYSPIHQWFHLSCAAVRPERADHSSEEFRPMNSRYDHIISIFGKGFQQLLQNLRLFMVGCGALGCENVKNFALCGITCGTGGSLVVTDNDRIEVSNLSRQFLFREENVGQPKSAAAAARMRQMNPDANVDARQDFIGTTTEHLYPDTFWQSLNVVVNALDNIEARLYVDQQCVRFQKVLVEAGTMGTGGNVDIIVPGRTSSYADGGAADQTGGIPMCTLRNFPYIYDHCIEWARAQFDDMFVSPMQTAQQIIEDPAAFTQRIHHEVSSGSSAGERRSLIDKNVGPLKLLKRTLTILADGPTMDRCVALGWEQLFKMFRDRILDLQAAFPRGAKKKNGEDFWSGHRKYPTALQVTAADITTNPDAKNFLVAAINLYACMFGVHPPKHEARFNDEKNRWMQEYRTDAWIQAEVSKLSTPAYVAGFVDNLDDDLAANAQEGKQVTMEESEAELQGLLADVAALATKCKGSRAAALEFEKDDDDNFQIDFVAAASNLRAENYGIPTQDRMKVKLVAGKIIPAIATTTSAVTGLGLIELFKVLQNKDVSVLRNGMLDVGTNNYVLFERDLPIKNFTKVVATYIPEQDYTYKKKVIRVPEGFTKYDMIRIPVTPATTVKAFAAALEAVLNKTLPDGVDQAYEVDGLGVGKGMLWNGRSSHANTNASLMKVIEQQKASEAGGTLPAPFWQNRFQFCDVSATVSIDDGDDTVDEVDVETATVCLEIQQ
Briefly: Leishmania donovani Ubiquitin Activating Enzyme (LdE1). It is filed as functional. The settings on record: 30 µM.

Assay [3] deals with AMP-activated protein kinase, AMPK (Homo sapiens) (UniProt P54646+O43741+P54619+Q9UGJ0+Q9Y478+Q13131+Q9UGI9). As to the kind of experiment: AMP-dependent Kinase enzyme assay. An in vitro enzyme assay that detects ADP turnover that is directly proportional to AMPK activity. This uses naive AMPK that is activated during the assay with MK-8722. It is filed as functional. As to conditions: 30 µM.

The target of assay [4] is Sialic acid-binding Ig-like lectin 9 (Homo sapiens) (UniProt Q9Y336). Briefly: Hs-Siglec9 ALPHAscreen SOP 20170721. As to conditions: 10 µM. (In general: In Alpha technology, singlet oxygen from a donor bead excites a nearby acceptor bead.)
Chain of Sialic acid-binding Ig-like lectin 9 (Homo sapiens) (Q9Y336 whole entry): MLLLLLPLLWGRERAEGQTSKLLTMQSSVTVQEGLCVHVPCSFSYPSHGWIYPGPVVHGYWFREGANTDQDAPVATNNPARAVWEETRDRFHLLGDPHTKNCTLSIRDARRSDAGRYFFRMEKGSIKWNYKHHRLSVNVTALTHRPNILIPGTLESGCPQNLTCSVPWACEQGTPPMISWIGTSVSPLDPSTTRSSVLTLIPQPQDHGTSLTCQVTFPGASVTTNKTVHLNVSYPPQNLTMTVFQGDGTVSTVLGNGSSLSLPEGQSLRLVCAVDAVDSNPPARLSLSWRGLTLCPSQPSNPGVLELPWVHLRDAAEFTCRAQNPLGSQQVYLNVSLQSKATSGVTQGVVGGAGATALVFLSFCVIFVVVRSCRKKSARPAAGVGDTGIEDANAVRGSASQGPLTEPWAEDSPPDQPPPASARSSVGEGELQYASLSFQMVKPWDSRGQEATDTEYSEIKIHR
In another assay the test system is Trypanosoma cruzi. Briefly: Trypanosoma cruzi phosphomannomutase and mannose-1-phosphate guanylyltransferase assay. It is filed as functional. As to conditions: 10 µM.
Assay [5] has as its target T2, Arginase-2, mitochondrial (Homo sapiens) (UniProt P78540).
T2 sequence (whole entry): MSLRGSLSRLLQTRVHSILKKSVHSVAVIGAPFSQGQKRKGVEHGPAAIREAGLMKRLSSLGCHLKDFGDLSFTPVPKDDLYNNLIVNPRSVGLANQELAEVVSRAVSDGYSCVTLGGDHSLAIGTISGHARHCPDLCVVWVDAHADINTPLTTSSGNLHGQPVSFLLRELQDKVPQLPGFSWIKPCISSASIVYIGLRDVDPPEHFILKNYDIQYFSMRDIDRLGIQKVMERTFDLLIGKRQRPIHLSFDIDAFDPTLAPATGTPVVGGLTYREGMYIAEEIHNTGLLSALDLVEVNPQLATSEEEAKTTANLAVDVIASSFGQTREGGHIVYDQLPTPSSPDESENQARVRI
As to the kind of experiment: in vitro enzyme assay to detect the production of urea directly proportional to the activity of Arginase II. Note: in the data most compounds retested in dose-response had high values. It is filed as functional. As to conditions: 33.3 µM.

Assay [6] deals with T3, Proteasome subunit beta (Trypanosoma cruzi) (UniProt O96673).
T3 sequence (whole entry): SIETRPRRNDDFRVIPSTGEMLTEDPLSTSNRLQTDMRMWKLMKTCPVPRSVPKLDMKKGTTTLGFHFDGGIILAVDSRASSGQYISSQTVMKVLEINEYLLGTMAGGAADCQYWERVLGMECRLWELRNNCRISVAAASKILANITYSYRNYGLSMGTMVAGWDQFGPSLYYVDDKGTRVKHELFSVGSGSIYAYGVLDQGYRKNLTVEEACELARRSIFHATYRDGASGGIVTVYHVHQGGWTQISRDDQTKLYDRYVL
Briefly: Trypanosoma cruzi proteasome chymotrypsin-like activity (TcProtChymo) assay. Note: in the data most compounds retested in dose-response had high values. As to conditions: 9.37 µM. It is filed as functional.

A further assay is filed under the species Homo sapiens. Briefly: To identify inhibition of the IFN signalling (Jak-Stat) pathway via expression of an eGFP reporter gene under the control of an IFN-stimulated response element (ISRE) containing MxA promoter. It is filed as functional. The settings on record: 30 µM.
Assay [7] deals with T4, Tyrosyl-tRNA synthetase, putative (Trypanosoma cruzi (strain CL Brener)) (UniProt Q4DSP6).
T4 sequence (whole entry): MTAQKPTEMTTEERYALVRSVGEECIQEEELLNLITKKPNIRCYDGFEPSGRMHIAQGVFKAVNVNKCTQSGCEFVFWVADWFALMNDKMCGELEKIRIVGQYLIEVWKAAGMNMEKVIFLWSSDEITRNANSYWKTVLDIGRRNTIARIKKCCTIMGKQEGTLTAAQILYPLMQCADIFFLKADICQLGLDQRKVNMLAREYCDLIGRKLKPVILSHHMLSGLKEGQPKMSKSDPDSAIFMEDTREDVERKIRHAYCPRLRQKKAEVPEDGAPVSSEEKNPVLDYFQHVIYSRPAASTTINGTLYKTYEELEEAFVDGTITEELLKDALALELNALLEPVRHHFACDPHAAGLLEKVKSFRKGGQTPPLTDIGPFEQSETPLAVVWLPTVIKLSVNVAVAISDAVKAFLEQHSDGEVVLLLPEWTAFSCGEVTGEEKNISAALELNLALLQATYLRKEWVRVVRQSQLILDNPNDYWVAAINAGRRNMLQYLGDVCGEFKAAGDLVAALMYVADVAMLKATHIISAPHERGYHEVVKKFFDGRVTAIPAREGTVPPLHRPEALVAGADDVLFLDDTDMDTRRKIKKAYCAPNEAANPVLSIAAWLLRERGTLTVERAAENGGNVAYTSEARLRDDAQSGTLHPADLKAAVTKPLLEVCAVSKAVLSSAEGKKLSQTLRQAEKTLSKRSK
Briefly: Trypanosoma cruzi tyrosyl tRNA synthetase (TcYRS) _High Tyrosine SOP. Note: in the data most compounds retested in dose-response had high values. The settings on record: 30 µM. It is filed as functional.

Assay [8] deals with T4, Tyrosyl-tRNA synthetase, putative (Trypanosoma cruzi (strain CL Brener)). As to the kind of experiment: Trypanosoma cruzi tyrosyl tRNA synthetase (TcYRS) SOP. It is filed as functional. As to conditions: 30 µM.
For assay [9], the target named is Chromo domain-containing protein 1 (Saccharomyces cerevisiae (strain ATCC 204508 / S288c) (Baker's yeast)) (UniProt P32657). Briefly: ScCHD-1 Enzyme Inhibition Assay. Note: in the data most compounds retested in dose-response had high values. It is filed as functional. As to conditions: 30 µM.
Chain of Chromo domain-containing protein 1 (Saccharomyces cerevisiae (strain ATCC 204508 / S288c) (Baker's yeast)) (P32657 whole entry, the tested form may be a part): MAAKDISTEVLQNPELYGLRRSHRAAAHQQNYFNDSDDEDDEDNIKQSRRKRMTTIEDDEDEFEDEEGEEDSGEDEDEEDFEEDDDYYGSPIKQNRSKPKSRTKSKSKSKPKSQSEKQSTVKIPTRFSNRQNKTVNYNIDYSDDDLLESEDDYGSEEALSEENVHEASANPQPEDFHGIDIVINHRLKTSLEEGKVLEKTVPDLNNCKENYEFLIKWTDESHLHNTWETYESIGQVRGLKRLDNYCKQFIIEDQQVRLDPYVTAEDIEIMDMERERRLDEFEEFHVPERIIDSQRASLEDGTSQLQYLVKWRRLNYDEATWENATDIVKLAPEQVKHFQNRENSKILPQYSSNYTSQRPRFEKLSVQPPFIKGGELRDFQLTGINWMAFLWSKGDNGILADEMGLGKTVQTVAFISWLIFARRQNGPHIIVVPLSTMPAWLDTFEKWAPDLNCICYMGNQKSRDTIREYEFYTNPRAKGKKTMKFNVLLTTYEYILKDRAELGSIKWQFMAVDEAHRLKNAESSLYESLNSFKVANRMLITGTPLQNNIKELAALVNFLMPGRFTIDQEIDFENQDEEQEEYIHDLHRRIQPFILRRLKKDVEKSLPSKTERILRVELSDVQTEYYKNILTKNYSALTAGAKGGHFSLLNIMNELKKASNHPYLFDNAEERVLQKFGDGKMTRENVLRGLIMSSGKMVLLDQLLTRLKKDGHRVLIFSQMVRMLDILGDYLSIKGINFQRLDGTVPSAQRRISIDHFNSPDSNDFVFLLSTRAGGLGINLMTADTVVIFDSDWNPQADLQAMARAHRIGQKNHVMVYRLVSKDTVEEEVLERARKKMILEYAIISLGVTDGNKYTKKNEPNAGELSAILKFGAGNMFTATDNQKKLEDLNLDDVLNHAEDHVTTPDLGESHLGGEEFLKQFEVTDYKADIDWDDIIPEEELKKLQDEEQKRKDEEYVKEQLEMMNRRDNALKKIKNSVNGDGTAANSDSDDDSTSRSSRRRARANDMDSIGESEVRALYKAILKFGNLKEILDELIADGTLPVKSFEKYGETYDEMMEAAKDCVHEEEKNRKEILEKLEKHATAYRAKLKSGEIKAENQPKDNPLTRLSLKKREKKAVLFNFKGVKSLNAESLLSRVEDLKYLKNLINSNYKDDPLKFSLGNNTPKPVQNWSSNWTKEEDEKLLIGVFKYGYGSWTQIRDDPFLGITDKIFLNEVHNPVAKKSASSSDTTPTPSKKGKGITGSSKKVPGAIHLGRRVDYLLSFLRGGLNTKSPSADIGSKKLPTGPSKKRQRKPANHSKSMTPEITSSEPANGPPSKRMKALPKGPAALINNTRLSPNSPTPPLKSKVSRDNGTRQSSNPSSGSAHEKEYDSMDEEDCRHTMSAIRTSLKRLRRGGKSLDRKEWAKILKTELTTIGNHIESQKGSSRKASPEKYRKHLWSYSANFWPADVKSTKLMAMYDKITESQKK

The structures appear in SMILES notation. For some of these results: Results with a measured potency or affinity are listed apart.

Chain of Protein translocase subunit SecA (Escherichia coli (strain K12)) (P10408 whole entry): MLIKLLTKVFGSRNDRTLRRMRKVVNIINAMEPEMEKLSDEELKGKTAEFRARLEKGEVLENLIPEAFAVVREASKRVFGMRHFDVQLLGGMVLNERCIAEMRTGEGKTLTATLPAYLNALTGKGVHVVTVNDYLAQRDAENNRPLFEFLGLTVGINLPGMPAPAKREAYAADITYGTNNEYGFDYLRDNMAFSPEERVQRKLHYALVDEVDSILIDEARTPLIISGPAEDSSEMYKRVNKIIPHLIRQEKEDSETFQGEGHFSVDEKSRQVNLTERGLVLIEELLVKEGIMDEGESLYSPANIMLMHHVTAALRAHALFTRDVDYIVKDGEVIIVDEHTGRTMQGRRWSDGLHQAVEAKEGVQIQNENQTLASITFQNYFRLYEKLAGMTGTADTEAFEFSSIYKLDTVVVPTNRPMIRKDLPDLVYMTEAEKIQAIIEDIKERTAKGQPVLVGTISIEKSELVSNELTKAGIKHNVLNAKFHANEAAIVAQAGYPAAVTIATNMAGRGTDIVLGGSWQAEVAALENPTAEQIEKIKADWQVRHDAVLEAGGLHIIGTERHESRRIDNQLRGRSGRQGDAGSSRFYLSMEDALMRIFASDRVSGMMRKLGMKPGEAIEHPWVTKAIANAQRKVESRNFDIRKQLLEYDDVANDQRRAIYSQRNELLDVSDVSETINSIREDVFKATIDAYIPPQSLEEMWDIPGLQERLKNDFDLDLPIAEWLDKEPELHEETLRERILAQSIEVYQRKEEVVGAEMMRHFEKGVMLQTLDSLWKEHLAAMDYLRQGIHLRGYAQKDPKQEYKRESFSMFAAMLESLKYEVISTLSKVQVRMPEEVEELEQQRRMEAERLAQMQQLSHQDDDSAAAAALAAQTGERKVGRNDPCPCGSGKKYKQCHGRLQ

On to `O=C(CN1CCC(C(=O)c2cc(F)ccc2F)CC1)NC1CCCC1`, for which the Percent Effect in [1] was -10.1%; in assay [2], -5.26%; in assay [3], 13.8%; in [4], -3.6%; in the assay on Trypanosoma cruzi, -1.46%; in assay [5] it was 5.92%. The Percent Effect is 8.53% in [6]; 26.2% in the assay listed under Homo sapiens; 1.06% in assay [7]; 0% in [8]; -3.84% in [9].
In the case of `CN(CCC(F)(F)F)C(=O)C1CCCN1C(=O)OC(C)(C)C` (stereo unspecified), the Percent Effect in assay [1] is -3.42%; in [2], 2.74%; in assay [3], 0.924%; in [4], -4.88%; in the assay on Trypanosoma cruzi, 2.15%; in assay [5], 2.27%. Further, the Percent Effect in assay [6] was -2.31%; in the assay listed under Homo sapiens, -3.94%; in [7], 3.23%; in assay [8], 2.5%; in assay [9], -0.543%.
Regarding `CCC(C)(NCC(=O)Nc1nc(C)cs1)c1nc(C)cs1` (stereo unspecified), the Percent Effect in assay [1] was 0.0522%; in assay [2] it was 10.8%; in assay [3], -10.8%; in assay [4] it was -1.43%; in the assay with Trypanosoma cruzi, -3.62%; in assay [5], -2.73%. In addition, the Percent Effect is 7.47% in assay [6]; 21% in the assay listed under Homo sapiens; 7.53% in [7]; 13.6% in [8]; -3.58% in assay [9].
Regarding `COc1cc(C)nc(N2CCN(C(=O)CCn3cc(C)cn3)CC2)n1`, the Percent Effect in assay [1] is -1.32%; in assay [2] it was 10.1%; in assay [3], 1.67%; in [4], 2.37%; with Trypanosoma cruzi it was -6.52%; in [5], 4.94%. Also, the Percent Effect in assay [6] was -6.47%; in the assay filed under Homo sapiens, 11%; in assay [7], -6.4%; in assay [8] it was 11.4%; in assay [9] it was -2.89%.
Regarding `COc1ccc(CCNC(=O)C2CCC(Cn3cnnn3)CC2)cc1` (stereo unspecified), the Percent Effect in assay [1] was -1.81%; in assay [2] it was 1.33%; in assay [3], 15.9%; in assay [4], 3.74%; with Trypanosoma cruzi, -1.38%; in assay [5], -5.81%. Besides, the Percent Effect is 5.18% in assay [6]; -2.49% in the assay listed under Homo sapiens; 5.29% in [7]; 2.56% in assay [8]; -1.04% in [9].
`CCOCC1CN(Cc2ccoc2)Cc2ncn(CC3CC3)c21` (stereo unspecified): the Percent Effect in [1] was -8.23%; in assay [2] it was -2.7%; in assay [3], 0.834%; in assay [4] it was 4.02%; in the assay on Trypanosoma cruzi, -2.34%; in assay [5] it was -0.833%. Further, the Percent Effect in [6] was 10.1%; in the assay filed under Homo sapiens it was 3.58%; in assay [7], 4.95%; in assay [8] it was -1.22%; in [9], -0.436%.
For `COc1ncccc1C(=O)N1CCCC(c2cc(C)[nH]n2)C1` (stereo unspecified), the Percent Effect in assay [1] is -4.92%; in [2] it was 0%; in [3] it was -0.772%; in [4], -1.9%; in the assay with Trypanosoma cruzi it was -0.66%; in assay [5], -0.802%. Moreover, the Percent Effect in assay [6] was 1.8%; in the assay filed under Homo sapiens, 10.4%; in [7], 1.48%; in assay [8], -6.17%; in assay [9], 1.58%.
Turning to `CCn1ccnc1CN1C[C@@H](CN2CCCC2)[C@@H](CO)C1`, the Percent Effect was -6.84% in assay [1]; -2.7% in assay [2]; -3.35% in [3]; 7.12% in assay [4]; -4.44% with Trypanosoma cruzi; -1.91% in [5]. Further, the Percent Effect is 8.28% in assay [6]; -5.58% in the assay listed under Homo sapiens; 1.59% in [7]; 7.32% in assay [8]; -1.85% in assay [9].
For the compound `CC(C)(C)c1nnc(CN2CCCC2c2noc(C3CC3)n2)o1` (stereo unspecified), the Percent Effect was 0.285% in assay [1]; 8.11% in assay [2]; 0.0576% in [3]; -0.506% in [4]; 2.32% with Trypanosoma cruzi; -0.554% in assay [5]. In addition, the Percent Effect in assay [6] was 8.08%; in the assay listed under Homo sapiens it was -8.49%; in [7], 10.9%; in assay [8], 28.1%; in assay [9] it was -6.45%.
Consider `CCCn1nc2c(cc1=O)CN(Cc1cc(C)on1)CC2`, for which the Percent Effect in assay [1] was -5.31%; in assay [2], -2.7%; in assay [3] it was -46.3%; in assay [4], 0.285%; in the assay on Trypanosoma cruzi, -1.76%; in assay [5], 7.08%. Further, the Percent Effect is 17.8% in assay [6]; 9.88% in the assay filed under Homo sapiens; 6.93% in [7]; 6.1% in [8]; -7.36% in [9].
Consider `Cc1nc(C)n(CC2CCCN(CCNC(=O)OC(C)(C)C)C2)n1` (stereo unspecified), for which the Percent Effect in assay [1] is -0.765%; in assay [2], 2.6%; in [3] it was 5.46%; in [4] it was 11.6%; with Trypanosoma cruzi, 1.67%; in assay [5] it was 5.26%. Besides, the Percent Effect in assay [6] is 5.9%; in the assay listed under Homo sapiens it was 9.69%; in assay [7], 2.86%; in assay [8], 0%; in [9], -4.66%.
